# Results as given in PubChem BioAssay (NCATS).
# Results filed as inconclusive are left out. The source made the active and inactive calls. Unless noted, the call rests on the fitted dose curve.
# Columns and labels:
# [1] = biological target: Cytochrome P450 2D6 (Homo sapiens) (UniProt P10635); assay: Cytochrome P450 family 2 subfamily D member 6 (CYP2D6) small molecule antagonists: luciferase biochemical (cell-free) qHTS assay (AID 1645840; active means well fitted curve in the direction sought with a large enough effect in the repeat runs; an effect the other way counts as inactive or inconclusive; further: potency means the concentration at half of the fitted maximal effect; nearly all actives have a fitted effect of over 55% in size); conditions: P450-Glo CYP2D6 enzyme, luciferin luminescence, 1 h; series mostly up to 57.4 µM
# In short: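 P450-Glo CYP2D6 system: proluciferin substrate converted by enzyme to luciferin, read by luminescence proportional to activity. Enzyme-substrate mix with compound 10 min at room temperature, then NADPH regeneration 1 h before detection reagent.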
# [2] = biological target: Glutathione peroxidase 1 (Homo sapiens) (UniProt P07203); assay: Primary qHTS Assay for Inhibitors of Recombinant Selenoprotein Glutathione Peroxidase 1 (GPX1) (AID 1845191; active means well fitted curve in the direction sought with a large enough effect; an effect the other way counts as inactive or inconclusive; further: on the % scale 0 is the no-effect control and ±100 the full control effect; nearly all actives have a fitted effect of over 65% in size); conditions: recombinant GPX1, GR-coupled NADPH fluorescence, 15 min; series mostly up to 48.8 µM
# In short: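 GR-coupled readout: NADPH consumption tracked by fluorescence, ex 340/em 450 nm, at t=0 and after 15 min at RT. Final mix 10 nM GPX1, 1 mM GSH, 0.5 mM CHP, 0.5 mM NADPH, 100 nM GR, 0.01% BSA, following 30 min enzyme–compound preincubation.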
# [3] = biological target: Cytochrome P450 3A4 (Homo sapiens) (UniProt P08684); assay: qHTS Assay for Inhibitors and Substrates of Cytochrome P450 3A4 (AID 884; active means well fitted curve in the direction sought with a large enough effect; an effect the other way counts as inactive or inconclusive; further: nearly all actives have a fitted effect of over 50% in size; further: potency means the concentration at half of the fitted maximal effect; on activity change, negative = inhibition: on the % scale 0 is the no-effect control and ±100 the full control effect); conditions: recombinant CYP3A4, Luciferin-PPXE luminescence; series mostly up to 57.1 µM
# In short: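 Luminescent readout of luciferin produced by CYP3A4 (20 nM) dealkylation of Luciferin-PPXE, 25 uM (its KM). NADPH-driven reaction ran 60 min at RT after 10 min compound preincubation; data scaled to 57 uM ketoconazole as 100% inhibition.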
# [4] = Confirmation and Secondary Assay for Modulators of Hemoglobin Beta Chain Splicing at IVS2 654 locus (AID 910; active means well fitted curve in the direction sought with a large enough effect; an effect the other way counts as inactive or inconclusive;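 further: HeLa cells stably carrying EGFP split by mutant beta-globin IVS2-654 intron; % of control where 0% means no effect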); conditions: HeLa EGFP-654 splicing reporter, GFP fluorescence, 48 h; series mostly up to 46.1 µM
# In short: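 HeLa cells stably expressing EGFP interrupted by β-globin IVS2-654 intron, seeded overnight in Opti-MEM/2% FCS, then treated 2 days at 37 °C. Restored splicing read as total peak GFP intensity per well by laser scanning cytometry (488 nm excitation, 500–520 nm emission); 500 nM antisense PNA as control.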
# [5] = Confirmation and Secondary Assay for Modulators of Hemoglobin Beta Chain Splicing at IVS2 705 locus (AID 930; active means well fitted curve in the direction sought with a large enough effect; an effect the other way counts as inactive or inconclusive;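 further: HeLa cells stably expressing the EGFP-705 splicing reporter; GFP fluorescence per well restored by corrected splicing of the IVS2-705 intron in EGFP; % of control where 0% means no effect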); conditions: HeLa EGFP-705 splicing reporter, GFP fluorescence, 48 h; series mostly up to 46.1 µM
# In short: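 Stable HeLa line with EGFP disrupted by mutant beta-globin intron 2 (705). Overnight attachment, then 2 days of compound at 37C, 5% CO2. Signal: peak GFP intensity summed over objects 5-250 µm.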
# [6] = qHTS Assay for Lipid Storage Modulators (AID 1519); conditions: Drosophila S3 cells, BODIPY lipid droplet/cell ratio, laser cytometry, cells loaded with oleic acid; for activity change, negative = inhibition: at 57.5 µM (top of the series); further: potency means the concentration at half of the fitted maximal effect; on activity change, negative = inhibition: on the % scale 0 is the no-effect control and ±100 the full control effect
# In short: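 Cells seeded at 5,000 per well were treated with compounds over a concentration series and loaded with oleic acid (400 uM, as added). Lipid droplet fluorescence (488 nm excitation, 500-530 nm channel) was read by laser-scanning cytometry and normalized to 20 uM Triacsin C.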
# [7] = biological target: Cytochrome P450 3A4 (Homo sapiens) (UniProt P08684); assay: qHTS Assay for Activators of Cytochrome P450 3A4 (AID 885; active means well fitted curve in the direction sought with a large enough effect; an effect the other way counts as inactive or inconclusive; further: nearly all actives have a fitted effect of over 65% in size); conditions: recombinant CYP3A4, Luciferin-PPXE luminescence, 60 min; series mostly up to 57.1 µM
# In short: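 CYP3A4 activity: Luciferin-PPXE O-dealkylation, 25uM substrate, 200mM KPO4, RT throughout. Read-out is luciferase luminescence; higher values reflect activation.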
# [8] = Confirmatory qHTS to identify inhibitors of SARS-CoV-2 cell entry (AID 1645844); conditions: SARS-CoV-2 pseudotyped particle cell entry, luciferase; series mostly up to 57.2 µM; further: nearly all actives have a fitted effect of over 45% in size; further: potency means the concentration at half of the fitted maximal effect
# In short: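 HEK293-ACE2, overnight seeding; cpd 1 h, 37C/5% CO2; + SARS-CoV-2-S MLV PP (Wuhan-Hu-1, ΔC19); 48 h; Bright-Glo luminescence. Data normalised to S PP and bald PP wells.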
# [9] = Cytotoxicity counterscreen for inhibitors of SARS-CoV-2 cell entry (AID 1645845); conditions: cell viability (SARS-CoV-2 entry assay cells); series mostly up to 57.1 µM; further: nearly all actives have a fitted effect of over 50% in size; on activity change, negative = cytotoxicity: on the % scale 0 is the no-effect control and ±100 the full control effect
# In short: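 Counterscreen run in the same HEK293-ACE2 line as the pseudotyped-particle entry assay, without particles. Viability after 48 h at 37 C was read as ATP luminescence, scaled between cell-containing and cell-free wells.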
# [10] = Primary qHTS to identify inhibitors of SARS-CoV-2 cell entry (AID 1645846); conditions: SARS-CoV-2 pseudovirus cell entry assay, luminescence; activity change, negative = inhibition: at 57.1 µM (top of the series) unless noted; further: nearly all actives have a fitted effect of over 45% in size; further: potency means the concentration at half of the fitted maximal effect
# In short: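 Data are normalized to wells receiving SARS-CoV-2-S pseudoparticles and those given bald particles. Entry signal was luciferase luminescence in stable hACE2 Expi293F cells, 48 hr post-infection, after 1 hr compound pretreatment.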
# [11] = VSVG counterscreen qHTS to identify inhibitors of SARS-CoV-2 cell entry (AID 1645847); conditions: VSV-G pseudotyped particle entry, luciferase; series mostly up to 57.2 µM; further: nearly all actives have a fitted effect of over 65% in size; further: potency means the concentration at half of the fitted maximal effect; on activity change, negative = inhibition: on the % scale 0 is the no-effect control and ±100 the full control effect
# In short: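 Counterscreen using VSV-G (not spike) pseudotyped MLV particles on ACE2-expressing Expi293F cells after 1 h compound preincubation; infection ran 48 h at 37 °C. Data normalized to VSV-G PP and bald-PP wells.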
# [12] = S16 Schwann cell PMP22 intronic element beta-lactamase assay (AID 624044); conditions: S16 rat Schwann cells, PMP22 element beta-lactamase FRET, 24 h; ratio activity, negative = inhibition: at 38.3 µM (top of the series) unless noted; further: potency means the concentration at half of the fitted maximal effect; nearly all actives have a fitted effect of over 15% in size
# In short: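 Beta-lactamase reporter under a PMP22 intronic regulatory element in stable S16 rat Schwann cells; 24 h compound exposure. 460 nm blue signal normalized between DMSO (0%) and potassium clavulanate, with 535 nm FRET tracking viability; curves classed by r2 and response.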
# [13] = measured here: cell count channel max response
# [14] = measured here: lipid channel max response
# Sequence of Cytochrome P450 3A4 (Homo sapiens) (P08684 whole entry, looked up): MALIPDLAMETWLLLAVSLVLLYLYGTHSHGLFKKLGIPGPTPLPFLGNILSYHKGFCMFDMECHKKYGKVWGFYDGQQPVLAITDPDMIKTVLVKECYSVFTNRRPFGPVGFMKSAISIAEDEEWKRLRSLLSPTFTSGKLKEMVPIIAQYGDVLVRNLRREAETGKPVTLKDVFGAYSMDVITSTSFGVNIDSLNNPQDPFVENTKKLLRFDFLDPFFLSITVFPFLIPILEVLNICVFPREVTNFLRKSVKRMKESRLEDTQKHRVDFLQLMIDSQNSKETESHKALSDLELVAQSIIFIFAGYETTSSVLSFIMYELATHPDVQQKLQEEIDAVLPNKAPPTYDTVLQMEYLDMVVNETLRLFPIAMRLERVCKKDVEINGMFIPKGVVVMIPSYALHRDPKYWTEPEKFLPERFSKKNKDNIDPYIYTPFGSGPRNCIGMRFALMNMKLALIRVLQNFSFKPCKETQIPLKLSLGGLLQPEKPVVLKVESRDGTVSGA
# Sequence of Cytochrome P450 2D6 (Homo sapiens) (P10635 whole entry, looked up): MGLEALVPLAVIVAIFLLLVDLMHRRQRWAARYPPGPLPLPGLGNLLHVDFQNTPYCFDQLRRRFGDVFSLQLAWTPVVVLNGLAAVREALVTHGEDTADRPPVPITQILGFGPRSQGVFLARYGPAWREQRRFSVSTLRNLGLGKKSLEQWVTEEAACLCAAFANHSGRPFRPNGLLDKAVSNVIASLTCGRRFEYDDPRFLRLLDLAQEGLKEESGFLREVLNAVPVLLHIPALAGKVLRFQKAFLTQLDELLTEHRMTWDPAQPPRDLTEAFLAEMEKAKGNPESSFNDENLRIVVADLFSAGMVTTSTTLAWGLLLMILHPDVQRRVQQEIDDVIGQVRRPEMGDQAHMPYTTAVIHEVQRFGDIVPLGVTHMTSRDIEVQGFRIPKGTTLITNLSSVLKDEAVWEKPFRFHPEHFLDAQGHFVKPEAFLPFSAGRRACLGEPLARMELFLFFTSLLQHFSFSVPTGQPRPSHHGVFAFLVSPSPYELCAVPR
# Sequence of Glutathione peroxidase 1 (Homo sapiens) (P07203 whole entry, looked up): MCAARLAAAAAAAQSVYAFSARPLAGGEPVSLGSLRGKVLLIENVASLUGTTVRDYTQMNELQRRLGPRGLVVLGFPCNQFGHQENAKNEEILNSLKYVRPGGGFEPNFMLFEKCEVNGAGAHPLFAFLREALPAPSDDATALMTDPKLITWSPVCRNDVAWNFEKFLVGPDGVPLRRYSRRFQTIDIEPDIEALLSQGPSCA
structure (smiles),measurement,setting,value
CCN1CCN(C(c2ccc(Cl)cc2)c2ccc(Cl)cc2)CC1,Potency,[1],0.952 µM (active)
same,Potency,[2],inactive
Cc1cc(OC(=O)N2CCCCC2)c(C(C)C)cc1[N+](C)(C)C,Potency,[3],inactive
same,Potency,[4],inactive
same,Potency,[5],inactive
same,"activity change, negative = inhibition",[6],8.28% (inactive)
same,max response,[6]; [13],17.5%
same,max response,[6]; [14],31.1%
CC(=O)OC1C[C@@]2(C)C(c3ccoc3)C[C@H]3O[C@@]32[C@@]2(C)C(=O)C(O)=C3C(C)(C)C(=O)C=C[C@]3(C)C12 (some centres not stated),Potency,[3],0.398 µM (active)
same,Potency,[4],inactive
same,Potency,[5],inactive
same,Potency,[6],15.8 µM (active)
same,max response,[6]; [13],-2.69%
same,max response,[6]; [14],-67.6%
Nc1ncn[nH]1,Potency,[7],inactive
same,Potency,[4],inactive
same,Potency,[5],inactive
same,"activity change, negative = inhibition",[6],11.2% (inactive)
same,max response,[6]; [13],9.75%
same,max response,[6]; [14],23.5%
O=C(c1ccc(Nc2nc(C3CC3)cn3c(-c4cn[nH]c4)cnc23)c(F)c1)N1CCOCC1,Potency,[8],3.41 µM (active)
same,Potency,[9],inactive
same,"activity change, negative = inhibition",[10],-58.9%
same,Potency,[11],8.57 µM (active)
CS(=O)(=O)c1ccc(-c2cnc(NCc3ccco3)n3cnnc23)cc1,Potency,[8],27.1 µM (active)
same,Potency,[9],inactive
same,"activity change, negative = inhibition",[10],-43.5%
same,Potency,[11],inactive
C[C@@]12C(=O)OC(=O)[C@]1(C)[C@H]1CC[C@@H]2O1,Potency,[12],3.37 µM (active)
same,Potency,[8],4.82 µM (active)
same,Potency,[10],8.91 µM (active)
same,Potency,[11],3.04 µM (active)
C=CC(=O)N[C@H]1CN(c2nc(Nc3cn(C)nc3OC)c3ncn(C)c3n2)C[C@@H]1F,Potency,[8],inactive
same,Potency,[9],inactive
same,Potency,[11],inactive
C[C@H]1COCCN1c1cc(C2(S(=O)(=O)C3CC3)CC2)nc(-c2ccc(NC(=S)NCCO)cc2)n1,Potency,[8],0.764 µM (active)
same,Potency,[9],inactive
same,"activity change, negative = inhibition",[10],-79.3%
same,Potency,[11],0.304 µM (active)
N#Cc1cccnc1N1CCN(C(=O)c2cccc(Cc3n[nH]c(=O)c4ccccc34)c2)CC1,Potency,[8],0.0681 µM (active)
same,"activity change, negative = inhibition",[10],-93.1%
same,Potency,[11],0.0607 µM (active)
CCc1cnn2c(NCc3ccc[n+]([O-])c3)cc(N3CCCC[C@H]3CCO)nc12,Potency,[8],0.0541 µM (active)
same,Potency,[9],inactive
same,"activity change, negative = inhibition",[10],-54%
same,Potency,[11],0.0341 µM (active)
O=c1[nH]c([C@@H]2CCCN2)nc2c1oc1ccc(Cl)cc12,Potency,[8],5.41 µM (active)
same,Potency,[9],inactive
same,Potency,[11],7.64 µM (active)
C[C@@]1(c2ncncc2F)NC(=O)c2cc(-c3cn[nH]c3)ccc21,Potency,[8],3.04 µM (active)
same,Potency,[9],inactive
same,Potency,[11],4.82 µM (active)
C=CC(=O)Nc1cccc(Nc2nc(Nc3ccc(OCCOC)cc3)ncc2F)c1,Potency,[8],6.81 µM (active)
same,Potency,[9],inactive
same,Potency,[11],4.82 µM (active)
CC[C@@]1(O)C(=O)OCc2c1cc1n(c2=O)Cc2c-1nc1ccccc1c2CCNC(C)C,Potency,[8],0.0054 µM (active)
same,"activity change, negative = cytotoxicity",[9],-47.2% [at 5.25 µM] (inactive)
same,"activity change, negative = inhibition",[10],-96.8% [at 5.25 µM]
same,Potency,[11],0.0061 µM (active)
COc1ccc2[nH]c3c(c2c1)CCN[C@]31CS[C@@H]2c3c(OC(C)=O)c(C)c4c(c3[C@H](COC1=O)N1[C@@H]2[C@H]2c3c(cc(C)c(OC)c3O)C[C@@H]([C@@H]1O)N2C)OCO4,Potency,[8],0.0044 µM (active)
same,Potency,[10],0.631 µM (active)
same,Potency,[11],0.0035 µM (active)
